Compound activity from PubChem.
aSyn UTR act: Activators via SNCA 5'UTR binding, MLPCN; alpha-synuclein 5'UTR reporter, activators screen; activity score, % (tested at 7.5 µM), hits read low; actives 7.1% (n = 300,000); AID 1814, 2009; in the data active means activity score below about -60%
Each line names hits and unclear results; the compound was inactive in the other large screens. The list is a sample of the results.

N/C(=N\OC(=O)C12CC3CC(CC(C3)C1)C2)c1ccccc1	aSyn UTR act -134
CN(C)c1cccc(C(=O)NC2CCCCCC2)c1	aSyn UTR act -118.1
Cc1ccc(NC(=O)c2cccnc2)c([N+](=O)[O-])c1	aSyn UTR act -63
c1cc(CSc2nnc(-c3ccc4c(c3)OCO4)o2)ccn1	aSyn UTR act -86
CCCOc1ccc(/C(O)=C2/C(=O)C(=O)N(CCCn3ccnc3)C2c2ccco2)cc1 (configuration not stated)	aSyn UTR act -68
N#Cc1cnn2c1nc(N1CCCCC1)c1ccccc12	none
CCOc1ccccc1-c1nc(-c2cccc(Br)c2)no1	aSyn UTR act -134.8
O=C(CCNc1ccccc1)c1ccc2c(c1)OCO2	aSyn UTR act -193
COc1ccccc1OCCCOc1ccc([N+](=O)[O-])cc1Cl	aSyn UTR act -119
O=C(NC1=NCCS1)c1sc2cc(F)ccc2c1Cl	aSyn UTR act -191.0
Clc1cnc(N/N=C/c2cccs2)c(Cl)c1	aSyn UTR act -193
CC1CCN(c2oc(-c3cccc4ccccc34)nc2C#N)CC1	aSyn UTR act -142
NS(=O)(=O)c1ccc(CNc2ccc3ccccc3n2)cc1	aSyn UTR act -120
O=C(NCCC1=CCCCC1)c1cnsn1	aSyn UTR act -65
COC(=O)c1ccc(N2CCC(C)CC2)c(N)c1	aSyn UTR act -99
CC1CCc2sc(NC(=S)NC(=O)c3ccccc3)c(C#N)c2C1 (configuration not stated)	aSyn UTR act -141
COc1ccc(Nc2nc(-c3c[nH]c4ccccc34)cs2)cc1	aSyn UTR act -255.3
Cc1ccccc1C(=O)NC(=S)NCCc1ccccc1	aSyn UTR act -66
COc1ccc(-c2nc3cc([N+](=O)[O-])ccc3o2)cc1	aSyn UTR act -231
COc1cc([N+](=O)[O-])ccc1NC(=S)Nc1cccc(C(=O)O)c1	aSyn UTR act -71.8
Cc1nc2ccccc2cc1OCc1ccc(Cl)cc1	aSyn UTR act -72.1
Cc1cc(C)c2c(N)c(C(=O)Nc3ccc(C)c(C)c3)sc2n1	aSyn UTR act -63
c1ccc(CCc2nc(-c3cccnc3)no2)cc1	aSyn UTR act -90
CCOCC(=O)Nc1cccc(-c2nc3cccnc3s2)c1C	aSyn UTR act -63
c1c2c(cc3sc(N4CCOCC4)nc13)OCO2	aSyn UTR act -64
CCn1nnc(NC(=O)c2ccc(-c3ccccc3[N+](=O)[O-])o2)n1	aSyn UTR act -90
Cc1ccc(N2NC(C)(c3cccs3)NC2=S)cc1 (configuration not stated)	aSyn UTR act -151
Cc1nc(Cl)sc1C(=O)Nc1ccccc1	aSyn UTR act -67
CC(C)CNC(=O)c1coc(=O)c(Br)c1	aSyn UTR act -87
Cc1nn(-c2ccccc2)c(C)c1/C=N/NC(=O)c1cccs1	aSyn UTR act -68
CC(=O)c1csc(COc2ccccc2)n1	aSyn UTR act -109
CCC(CC)C(=O)Nc1ccc(Nc2ccccc2)cc1	aSyn UTR act -100
Cc1ccc(N=Nc2ccc(O)c3ncccc23)cc1	none
Cc1nc2ccccn2c1C(=O)N/N=C/c1ccc([N+](=O)[O-])o1	aSyn UTR act -81
CCc1noc(C)c1C(=O)Nc1nc2ccc(F)cc2s1	aSyn UTR act -139.3
CCn1nnc(NC(=O)c2cc3ccccc3o2)n1	aSyn UTR act -168
COc1cc(C(=O)N/N=C/c2ccsc2C)cc(OC)c1OC	none
CN(C)CCCN(C(=O)c1ccc2c(c1)CCCC2)c1nc2ccc(F)cc2s1	aSyn UTR act -156.7
CCOc1ccc(Oc2ccc(C(F)(F)F)cc2N)cc1	aSyn UTR act -87.0
C/C(=N/N=C(/C)c1cccs1)c1cccs1	aSyn UTR act -119.4
O=C(Nc1ccc2c(c1)OCO2)c1ccc(Br)s1	aSyn UTR act -240
Cc1ccc2c(Cl)c(C(=O)Nc3ccc4c(c3)OCO4)sc2c1	aSyn UTR act -148
CCCOc1ccc(C(=O)NNC(=S)NC(=O)c2ccccc2)cc1	none
COc1cc(C(=O)Nc2ccc3c(c2)nc(C)n3C)cc(OC)c1OC	aSyn UTR act -92
COc1ccccc1NC(=O)c1ccc(-c2ccccc2[N+](=O)[O-])o1	aSyn UTR act -125
Cc1cc(-c2ccccc2)nc(N/N=C/c2ccccc2)n1	aSyn UTR act -110
CCCc1ccc(-c2cc(C(=O)N/N=C/c3ccc([N+](=O)[O-])o3)c3ccccc3n2)cc1	aSyn UTR act -75
COC(=O)Cc1ccc(NC(=O)c2ccc(Br)o2)cc1	aSyn UTR act -153
N/C(=N\OC(=O)c1csnn1)c1ccc(C(F)(F)F)cc1	aSyn UTR act -67
NC(=O)CSCc1nc2ccccc2s1	aSyn UTR act -65
CCc1ccccc1OCC(=O)Nc1nc(-c2cccnc2)cs1	none
COc1ccc(O)c(C(=O)CC(=O)c2ccc(F)cc2)c1	none
O=C(Nc1ccccc1)c1ccc(-c2ccc(Br)cc2)o1	aSyn UTR act -93
CC(=C/c1ccc(C(C)C)cc1)/C=N/NC(=O)CSc1ccccn1	aSyn UTR act -164
COC(=O)c1ccc(N2C(=O)CC(SCCN)C2=O)cc1 (configuration not stated)	aSyn UTR act -84
Clc1ccccc1Cn1nnc(-c2ccccc2)n1	aSyn UTR act -153
COc1ccc2[nH]c3c(NCc4ccco4)ncnc3c2c1	aSyn UTR act -113
Cc1cc(C)n2nc(C(=O)Nc3ccc4c(c3)OCO4)nc2n1	aSyn UTR act -113
COc1ccc(-c2nnc(SCC(=O)N3CCOCC3)o2)cc1	aSyn UTR act -105
O=C(N/N=C/c1cccc(OC(=O)c2ccco2)c1)c1ccc(F)cc1	aSyn UTR act -104
CC(=O)Oc1ccccc1-c1nc(C)nc(N(C)C(C)=O)n1	aSyn UTR act -70
Clc1ccc(-c2nc3cc(CN4CCCCC4)ccc3o2)cc1	aSyn UTR act -206
COc1ccc(N=c2oc3ccccc3cc2C(=O)Nc2ccccn2)cc1OC	aSyn UTR act -107.0
O=C(NCc1cccnc1)/C(=C/c1ccc(-c2cccc(Cl)c2)o1)S(=O)(=O)c1ccccc1	aSyn UTR act -193
CCN1/C(=C/c2ccc3cc(C)ccc3[n+]2CC)Sc2ccccc21	none
CC(C)(C)c1ccc(C(=O)N2CCCC2)s1	aSyn UTR act -64.0
O=C(c1nc2ccccc2[nH]1)c1ccccc1[N+](=O)[O-]	aSyn UTR act -74
CCOc1ccc(N=C(/C(C(=O)C(=O)N2CCOCC2)=C(\O)c2ccccc2)c2ccccc2)cc1	aSyn UTR act -151
COc1ccc(OS(=O)(=O)Cc2ccccc2)cc1	aSyn UTR act -103
COc1ccc(C(C)NC(=O)Nc2ccc(C(C)=O)cc2)cc1OC (configuration not stated)	aSyn UTR act -100
CN(C)c1ccc(/C=N/NC(=O)c2ccccc2Cl)cc1	aSyn UTR act -125
CN(C)CCN(C(=O)/C=C/c1cccs1)c1nc2c(F)cc(F)cc2s1	none
CCn1c(C)nc2cc(C(=O)NNC(=S)Nc3ccccc3OC)ccc21	aSyn UTR act -74
COc1ccc(/C(N)=N/OC(=O)c2cccc([N+](=O)[O-])c2)cc1OC	aSyn UTR act -96
CCc1ccc(OCC(=O)Nc2ccncc2)c(Br)c1	aSyn UTR act -442
Cc1ccc2nc3sc(C(=O)N4CCCc5ccccc54)c(N)c3cc2c1	aSyn UTR act -158
O=C(Nc1ccccc1N1CCCC1)c1ccc([N+](=O)[O-])o1	aSyn UTR act -112
